From PubChem BioAssay (EPA / NIEHS) come the findings set out here.

Values joined by “and” are separate entries in the source; they are usually repeats but may differ in a detail not shown here. Equal values may be shown once. Inconclusive results are not listed. Active and inactive are the calls of the source. The calls were made as follows: active = hit-call score of the fitted dose curve at least 0.9, where 1 is the maximum; inconclusive = response in the unintended direction; inactive = score below 0.9.

Sequence of Nucleoli Translocation, AR (gene 367) (P10275 whole entry, looked up): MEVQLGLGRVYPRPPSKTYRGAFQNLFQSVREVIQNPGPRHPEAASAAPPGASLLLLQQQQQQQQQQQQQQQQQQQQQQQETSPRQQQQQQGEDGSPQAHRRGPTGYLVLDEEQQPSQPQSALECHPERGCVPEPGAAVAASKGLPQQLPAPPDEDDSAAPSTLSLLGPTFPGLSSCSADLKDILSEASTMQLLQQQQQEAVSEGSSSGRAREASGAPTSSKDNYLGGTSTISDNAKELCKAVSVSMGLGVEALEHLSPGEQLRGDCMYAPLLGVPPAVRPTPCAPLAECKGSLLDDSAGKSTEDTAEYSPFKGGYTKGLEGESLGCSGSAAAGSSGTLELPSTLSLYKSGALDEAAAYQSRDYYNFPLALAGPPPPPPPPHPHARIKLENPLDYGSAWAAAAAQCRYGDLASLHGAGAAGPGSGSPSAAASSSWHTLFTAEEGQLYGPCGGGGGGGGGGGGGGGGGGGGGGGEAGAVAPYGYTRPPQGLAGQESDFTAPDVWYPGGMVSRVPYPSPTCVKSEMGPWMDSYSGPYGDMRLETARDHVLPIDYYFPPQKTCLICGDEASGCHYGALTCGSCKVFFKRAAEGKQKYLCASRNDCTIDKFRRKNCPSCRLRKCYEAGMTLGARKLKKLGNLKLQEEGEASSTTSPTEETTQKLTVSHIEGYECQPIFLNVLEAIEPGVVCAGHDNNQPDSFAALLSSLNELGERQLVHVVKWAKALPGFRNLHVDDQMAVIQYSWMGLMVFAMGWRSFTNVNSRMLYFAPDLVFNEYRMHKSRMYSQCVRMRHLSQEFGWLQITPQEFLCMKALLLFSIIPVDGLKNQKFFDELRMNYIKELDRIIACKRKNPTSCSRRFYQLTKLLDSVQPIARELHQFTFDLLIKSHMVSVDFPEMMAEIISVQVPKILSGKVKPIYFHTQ

The test system of one assay is DIO1 (gene 1733). Description: CCTE_GLTED_hDIO1: CCTE's human Deiodinase 1 (DIO1) Inhibition Assay, Great Lakes Toxicology and Ecology Division (GLTED) Lab (AID 2283987).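 Also: isolated human DIO1 enzyme in a cell-free setup rather than cells; enzyme activity read as free iodide liberated from substrate via Sandell-Kolthoff colorimetry.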 An outline of the steps: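 Cell-free human DIO1 enzyme was incubated with test chemical for 3 h, and iodide released from substrate was measured by Sandell-Kolthoff absorbance. Loss of signal versus DMSO baseline indicated inhibition; plates were run in triplicate.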
By AC50 is commonly meant the midpoint of the concentration-response curve, whichever way the signal moves. Turning to `O=C(O)C(F)(F)C(F)(F)C(F)(F)C(F)(F)C(F)(F)C(F)(F)C(F)(F)C(F)(F)C(F)(F)F`, the AC50 was 103 µM (active) and 70.6 µM (active). `CCCCCCCCCC[N+](C)(C)CCCCCCCCCC`: the AC50 was 40.7 µM (active). As for `CCCCCCCCCc1ccc(O)cc1`, the half-maximal activity concentration (AC50) was 90.3 µM (active). As for `NS(=O)(=O)C(F)(F)C(F)(F)C(F)(F)C(F)(F)C(F)(F)C(F)(F)C(F)(F)C(F)(F)F`, the AC50 is 26.8 µM (active).

As to `CC#Cc1cc(C)nc(Nc2ccccc2)n1`, the AC50 was 27 µM (active).

The next assay addresses Nucleoli Translocation, AR (gene 367) (UniProt P10275). Description: UPITT_HCI_U2OS_AR_TIF2_Nucleoli_Antagonist: University of Pittsburgh U2OS Androgen Receptor-Transcriptional Intermediary Factor 2 (AR-TIF2) Antagonism High Content Imaging Assay for Nucleoli Translocation (AID 2283997). An outline of the steps: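 Antagonism is read as loss of nucleolar AR-RFP signal relative to DHT, imaged in U2OS cells also carrying GFP-TIF2. Compounds screened at 20 uM final, 0.2% DMSO; primary actives retested in triplicate.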
`O=C(NC(=O)c1c(F)cccc1F)Nc1cc(Cl)c(OC(F)(F)C(F)F)c(Cl)c1`: the outcome was inactive. For the compound `C=CC(=O)NCNC(=O)C=C`, the compound was called inactive. Same read-out and setting: with `c1cc2ccc3cccc4ccc(c1)c2c34` the entry was “inactive”.

For `CCOC(=O)C(O)(c1ccc(Cl)cc1)c1ccc(Cl)cc1`, the AC50 is 13.3 µM (active). `NS(=O)(=O)C(F)(F)C(F)(F)C(F)(F)C(F)(F)C(F)(F)C(F)(F)C(F)(F)C(F)(F)F`: the AC50 was 82.7 µM (active).

As for `CCNc1nc(NC(C)C)nc(SC)n1`, the compound was classed as inactive. For the compound `c1ccc(-c2ccccc2)cc1`, the result was inactive. The same measure, in the same setting: with `CCCCCCCCOC(=O)c1ccccc1C(=O)OCCCCCCCC` the entry was “inactive”; with `O=C(N[C@H]1CN2CCC1CC2)c1cc2ccoc2cn1`, “inactive”. Turning to `Cc1ccccc1CO[C@@H]1C[C@@]2(C(C)C)CC[C@]1(C)O2`, the result was inactive.

Turning to `CC1=C2C[C@H]3[C@@H](CC=C4C[C@@H](O)CC[C@@]43C)[C@@H]2CC[C@]12O[C@@H]1C[C@H](C)CN[C@H]1[C@H]2C`, the call was inactive.
